# Compound activity (PubChem)
# ALDH1A1 block: inhibitors of human aldehyde dehydrogenase 1A1; 220,000 compounds, 7.3% hits; Potency, µM (doses to about 75.3 µM), inactives show at the top dose activity, negative = inhibition, usual class: inhibitors; Purified ALDH1A1, NADH fluorescence, propionaldehyde substrate; P00352;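 also: potency is read from the fitted curve at half-maximal effect; plate controls were no enzyme wells and a reference inhibitor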
# Target sequence (P00352 whole entry, looked up): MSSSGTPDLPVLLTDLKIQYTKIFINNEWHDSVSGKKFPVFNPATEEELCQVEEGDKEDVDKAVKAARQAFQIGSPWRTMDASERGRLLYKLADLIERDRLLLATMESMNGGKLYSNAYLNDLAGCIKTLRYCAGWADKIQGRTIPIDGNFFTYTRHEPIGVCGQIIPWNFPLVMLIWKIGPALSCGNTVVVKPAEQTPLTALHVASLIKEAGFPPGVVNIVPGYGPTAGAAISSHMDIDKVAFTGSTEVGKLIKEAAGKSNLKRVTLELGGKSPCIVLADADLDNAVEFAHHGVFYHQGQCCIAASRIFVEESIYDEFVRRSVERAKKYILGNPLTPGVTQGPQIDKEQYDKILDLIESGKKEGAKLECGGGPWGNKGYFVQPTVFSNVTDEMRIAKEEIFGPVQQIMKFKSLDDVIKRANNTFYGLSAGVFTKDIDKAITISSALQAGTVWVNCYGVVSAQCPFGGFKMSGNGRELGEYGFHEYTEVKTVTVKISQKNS
# Lamin A splicing: LMNA splicing modulation; HeLa LMNA splicing GFP/RFP minigene ratio, 48 h; Potency, µM (top dose mostly 46.1 µM), inactives show top-dose ratio change, negative = inhibition, most hits filed as inhibitors; 200,000 compounds, 0.01% hits; active = well fitted inhibition curve with a large enough effect in the signal ratio, with a control signal flat, not every such curve was filed as active; inconclusive = small, poorly fitted or top-dose-only effect, or effect the other way, or a change in a side signal; the % refers to the signal ratio; also: potency is read from the fitted curve at half-maximal effect
#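 S3 HeLa stable clones carrying a lamin A-EGFP splicing minigene plus DsRed2 were seeded at 600 cells/well in Opti-MEM with 2% FBS, pin-dosed and incubated 48 h at 37°C. Acumen cytometry (488 nm) gave the GFP/RFP total-intensity ratio.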
# ALOX12 inhib: blocks human 12-lipoxygenase activity | purified 12-hLO, xylenol orange hydroperoxide absorbance | Potency, µM (highest dose often 57.1 µM), without a hit: at the highest dose activity change, negative = inhibition, actives largely listed as inhibitors | 150,000 compounds, 0.12% hits; active = well fitted inhibition curve with a large enough effect; inconclusive = small, poorly fitted or top-dose-only effect; also: potency is read from the fitted curve at half-maximal effect; nearly all actives have a fitted effect of over 55% in size
#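 150 nM 12hLO, 25 mM Hepes pH 7.0 + 0.01% Triton X-100; cpd preinc 15 min RT; 40 uM arachidonic acid, 30 min RT; Fe-XO 30 min; A573/A405 ratio as read-out.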
# PNC inhibitor: blocks assembly of the perinucleolar compartment | PC3M PTB-GFP, PNC prevalence imaging, 16 h; stronger effect = lower value | activity change (PNC), negative = inhibition, % at 10 µM | 140,000 compounds, 3.1% hits | AID 2417;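 active = readout at or below -70, meaning at least 70% loss of cells showing the perinucleolar compartment, a nuclear body marking cancer cells; inconclusive = readout between -30 and a set limit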;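 also: plate controls were DMSO wells for no effect and camptothecin positive control wells for full effect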
#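 Read-out is percentage of cells bearing a perinucleolar compartment, from automated 20x imaging of fixed, Hoechst-stained PC3M PTB-GFP cells. Cells were seeded 4 h, then exposed 16 h to compound (23 nl of library stock) in duplicate plates.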
# HPGD inh: inhibitors of human 15-hydroxyprostaglandin dehydrogenase (HPGD) | 150,000 compounds, 4.3% hits | AID 894 | Potency, µM, without a hit: at the highest dose activity change, negative = inhibition, most hits filed as inhibitors | purified HPGD, NADH fluorescence kinetic, PGE2 substrate; also: potency is read from the fitted curve at half-maximal effect
#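 20 nM HPGD preincubated 15 min at room temperature with compound in 50 mM Tris-HCl pH 8, 0.01% Tween 20. Started with 1 mM NAD+ and 30 uM prostaglandin E2; NADH fluorescence (360/450 nm) read 5 times over 30-s intervals, last minus first.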
# Numbers without * were called inactive; ? = inconclusive; . = no result given; [ ] = remark or other dose. Most compounds without a hit are left out; they make up all but 10% or so of the library. Unless noted, calls follow the shape of the dose curve; as a rule, active = well fitted inhibition curve with a large enough effect (not every such curve was filed as active); inconclusive = small, poorly fitted or top-dose-only effect, or another doubt; inactive = no such curve, though single readings can be large or run the other way. Unless noted, % is scaled to controls: 0 for no effect and ±100 for the full control effect.
SMILES,ALDH1A1 block,Lamin A splicing,ALOX12 inhib,PNC inhibitor,HPGD inh
CC1CCCN(c2ncnc3c2nnn3C)C1 (configuration not stated),.,-7.8%[46 µM],.,.,.
NCCSC[C@H](N)C(=O)O,3.0%[13.5 µM],.,-1.6%[11.4 µM],.,1.6%
COc1cccc(CNC(=O)C2Cc3cc(S(=O)(=O)N4CCCCCC4)ccc3N2C(C)=O)c1 (configuration not stated),.,17.8%[46 µM],.,.,.
COc1ccc(O[C@H]2C=C[C@@H](c3ccccc3)O[C@@H]2COC(=O)CC/C(C)=N/O[C@@H](C)CN2CCCCc3nc(C)c(C)cc32)cc1,-11.7%,-6.7%,-0.7%,-82.8*,-17.1%
COCCc1nn2c(=O)cc(COC(=O)C(c3ccccc3)c3ccccc3)nc2s1,.,1.0%[46 µM],.,.,.
O=C(CSC1=NC(=O)C(Cc2ccccc2)C(=O)N1)Nc1ncccn1 (configuration not stated),0.3%,7.1%,0.4%,?,.
O=C(N/N=C\c1ccccc1O)c1ccccc1O,8.8%,.,-1.2%,.,?
CC(C)CSc1ncc(-c2cccc(C(F)(F)F)c2)cn1,22.4µM*,3.0%,-2.2%,46.8,-14.4%
Cc1ccc(CCNC(=O)C23CN(Cc4ccccc4)CC2C(c2ccc([N+](=O)[O-])cc2)=NO3)cc1 (configuration not stated),14.1µM*,?,-2.3%,?,-13.9%
CN(C)C(=O)c1ccc(-c2cc(N(C)Cc3ccco3)ncn2)cc1,?,13.2%,.,.,.
Cc1ccc(S(=O)(=O)N(C)C)cc1NC(=S)NC(=O)C12CC3CC(CC(C3)C1)C2,?,?,5.3%,?,-5.1%
Cc1ccc(N=C2NC(=O)C(CC(=O)NCc3ccccc3)S2)cc1C (configuration not stated),25.1µM*,?,1.6%,13.6,-15.3%
CCOC(=O)C1(CC)NC(c2ccco2)C2C(=O)N(c3ccc(C)cc3)C(=O)C21 (configuration not stated),14.1µM*,21.6%,-4.6%,-10.6,-12.7%
CCOC(=O)c1ccc(-n2c(N)c(C(=O)NCc3ccco3)sc2=S)cc1,17.8µM*,29.0%,?,-21.0,28.2µM*
O=S1(=O)C=C(Oc2ccc3ccccc3c2)c2ccccc21,10µM*,?,-9.1%,31.3,-24.8%
O=c1c(CCc2ccccc2)nc2cncnc2n1Cc1ccccc1,25.1µM*,?,.,.,.
CNC(=O)C1CCC(Cn2c(=O)c3sccc3n(Cc3ccccc3)c2=O)CC1 (configuration not stated),.,22.1%[46 µM],.,.,.
O=C(NC(=S)Nc1cccc([N+](=O)[O-])c1)c1ccco1,2.6%,6.3%,10.5%,4.4,-3.3%
CC(=O)NS(=O)(=O)c1ccc(NC(=O)c2cc(-c3ccc(C)c(C)c3)nc3ccccc23)cc1,-7.8%,19.9%,-6.0%,-96.3*,-23.2%
Cc1ccc(S(=O)(=O)c2c(C)nn(C(C)(C)C)c2OC(=O)CC(C)C)cc1,-7.9%,.,.,.,.
COCCCNC(=O)C(=O)N/N=C/c1cc2c(cc1Br)OCO2,-0.4%,-6.8%[46 µM],.,.,.
CC(C)C(=O)NC(=S)Nc1ccc(S(=O)(=O)Nc2nccs2)cc1,-0.1%,33.9%[46 µM],.,.,.
O=C(Cc1cccs1)N1CCC(c2nc3c(nnn3Cc3ccc(F)cc3)c(=O)[nH]2)CC1,-6.1%,20.5%,-11.9%,?,14.1µM*
O=C1OCCC1Sc1nc2cc(Cl)ccc2n1Cc1ccccc1 (configuration not stated),25.1µM*,3.0%,-22.5%,-23.1,-20.7%
CCCCCCCCCCCCCCC/C=C\[C@H](O)[C@@H](NC(=O)CCCCCCCCCCCCC)OC (tested in a mixture with another compound),.,.,-11.1%,.,.
SMILES,ALDH1A1 block,Lamin A splicing,ALOX12 inhib,PNC inhibitor,HPGD inh
COc1ccc(NC(=O)/C(C#N)=C\c2cc(C)n(-c3ccc4c(c3)OCO4)c2C)cc1,-2.8%,?,-1.8%,-123.8*,-15.6%
CCc1noc2c1/C(=N\O)CC(c1ccccc1)C2 (configuration not stated),1.0%,-29.9%,-3.5%,19.4,-14.7%
CCCN1C2=C(C(=O)CC(C)(C)C2)C(c2ccc(F)cc2)C2=C1c1ccccc1C2=O (configuration not stated),?,-5.0%,-0.1%,50.4,35.5µM*
CCOc1ccc(N2C(=O)CC(N3CCN(C(=O)CN4CCCC4)CC3)C2=O)cc1 (configuration not stated),15.8µM*,3.8%,0.6%,-113.7*,-7.1%
C=CCNC(=O)CCCOc1cc(C)ccc1C,1.1%,12.7%,-0.3%,-0.9,14.1µM*
Cc1nc(N2CCCC2)c2c(C(=O)N3CCN(c4cccc(C)c4C)CC3)c(C)oc2n1,.,6.0%[46 µM],.,.,.
Nc1ccc(S(=O)(=O)NCc2nccs2)cc1,-14.4%[13.5 µM],.,6.9%[11.4 µM],.,-9.7%
CCOc1ccc(C(C)=O)cc1CSc1nc(C)cc(C)n1,3.98µM*,.,.,.,.
Cc1ccc2[nH]c(=O)c(C(c3nnnn3CC3CCCO3)N3CCCc4ccccc43)cc2c1 (configuration not stated),12.6µM*,-0.1%,-9.0%,?,-9.0%
CN1CCN([C@@H]2Cc3ccccc3Sc3ccc(Cl)cc32)CC1,.,.,12.7%,.,.
